Common to all, as to assay: NCI-60 one-dose screen, 48 h (100 = growth as untreated, 0 = no growth, -100 = all killed)
Holding throughout (details): 10 µM unless noted

Test [1] concerns EKVX NSCLC.
Test [2] has as its system SN12C renal.
In test [3] the test system is UO-31 renal.
Test [4] deals with TK-10 renal.
For test [5], the system named is ACHN renal.
Test [6] has as its system CAKI-1 renal.
In test [7] the test system is CCRF-CEM leukemia.
For test [8], the system named is MOLT-4 leukemia.
The test system of test [9] is SR leukemia.
In test [10] the test system is RPMI-8226 leukemia.
For test [11], the system named is OVCAR-8 ovarian.
The test system of test [12] is OVCAR-5 ovarian.
The test system of test [13] is OVCAR-4 ovarian.
Test [14] concerns SK-OV-3 ovarian.
Test [15] has as its system IGROV1 ovarian.
The subject of test [16] is OVCAR-3 ovarian.
For test [17], the system named is HS 578T breast.
In test [18] the test system is NCI/ADR-RES ovarian.
The test system of test [19] is T-47D breast.
Test [20] relates to A498 renal.

About 83,000 compounds went through this panel and 20% of them were active in at least one assay; those are over-represented in the sample as a whole.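 96-well plates, one dose, 48 hours. Percent growth reported; active if below 10.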 Unmarked numbers belong to inactive results. Activity calls are given as the source filed them.

Among the data in PubChem BioAssay (NCI) are growth values, retold here.

With `Cc1cc(C(NC(=O)CCCCCNc2cccc3c2C(=O)N(C2CCC(=O)NC2=O)C3=O)c2cccnc2)c(O)c2ncccc12` (centres undefined), the growth was 34.3% in test [1]; 20.1% in test [2]; 18.7% in [3]; 19.2% in test [4]; 35.6% in test [5]; 14.2% in test [6]. The growth in [7] was -4.83% (active); in [8], 1.29% (active); in [9], 11.6%; in test [10], 14.6%; in [11] it was 11.1%; in test [12] it was 49.8%. Also, the growth was 19.4% in test [13]; 25.4% in test [14]; 9.13% (active) in [15]; 14.2% in test [16]; 1.22% (active) in [17]; 79.6% in [18]. In [19], the growth was 12.1%.
In the case of `COc1cccc(-c2nn(-c3ccccc3)cc2-c2ccnc(N3CCN(C(=O)Nc4ccc(F)cc4)CC3)c2)c1`, the growth is 62.1% in [1]; 67.4% in [2]; 34.4% in test [3]; 92.9% in test [4]; 67.6% in test [5]; 49.2% in [6]. In addition, the growth in [20] was 56.9%; in test [7], 31.8%; in test [8] it was 19.3%; in test [9], 24.8%; in [10], 21.4%; in [12] it was 97.6%. For the same compound, the growth in test [13] is 51.2%; in [14], 107%; in [15], 79.1%; in test [17], 85.8%; in test [18] it was 33.4%; in test [19], 3.31% (active).
Take `CCCC(=O)NC(c1cccc(N(C)C)c1)c1cc(C)c2cccnc2c1O` (centres undefined): the growth in test [1] was 73.8%; in test [2], 78.2%; in [3] it was 31.9%; in [4], 84.9%; in test [5] it was 38.2%; in [6] it was 48.3%. Also, the growth in [7] was 24.1%; in [8], 22.9%; in [9] it was 21.7%; in test [10] it was 63.8%; in test [11], 44%; in [12], 87.4%. Besides, the growth is 53.1% in [13]; 56.5% in test [14]; 40% in test [15]; 8.33% (active) in [16]; 71.4% in [17]; 22.6% in [18]. Moreover, the growth in test [19] is 56.6%.
Turning to `C#Cc1nc(C2=C(C)C(=N\O)/C(=N/O)C2)cs1`, the growth is 95.7% in test [1]; 98.2% in test [2]; -92.4% (active) in test [3]; 196% in test [4]; 78.7% in test [5]; 93.7% in test [6]. Besides, the growth in test [7] was 87.1%; in test [8], 88%; in [9], 54.4%; in [10], 72.2%; in test [12], 109%; in test [13], 99%. Also, the growth was 105% in [14]; -14.1% (active) in [15]; 118% in test [16]; 86.7% in test [17]; 38.5% in test [18]; 82.6% in test [19].
Turning to `COc1ccc(-c2nc3ccc(-c4nnc(SCC(=O)Nc5ccc(C(=O)/C=C/c6ccc(Cl)cc6)cc5)o4)cc3[nH]2)cc1OC`, the growth was 91.9% in test [1]; 94.9% in [2]; 87% in test [3]; 134% in test [4]; 94.3% in [5]; 100% in test [20]. For the same compound, the growth in [7] is 100%; in test [8], 75.8%; in test [9] it was 73%; in test [10], 75.5%; in test [11], 106%; in [12] it was 95.2%. Also, the growth in test [13] is 108%; in [14], 111%; in test [15], 91.9%; in test [16] it was 116%; in [17] it was 96%; in test [18] it was 108%. For the same compound, in test [19], the growth was 89.4%.
`CNC(=O)c1cc(-c2ccc(NC(=O)Nc3ccc(N4CCN(C)CC4)c(C(F)(F)F)c3)cc2)nc2cccnc12`: the growth in [1] was -74% (active); in [2] it was -73.4% (active); in test [3] it was -81% (active); in [4] it was -89.1% (active); in test [5], -94.6% (active); in test [20], 40.9%. The growth in test [7] is -15.1% (active); in [8], -30.5% (active); in test [9], -45.4% (active); in [10] it was -35.8% (active); in test [11], -84% (active); in [12] it was -88.6% (active). Besides, the growth in [13] was -82.4% (active); in test [14], 59.7%; in test [15], -83.9% (active); in test [17] it was -55.7% (active); in test [18] it was -21.6% (active); in test [19] it was -18.8% (active).
Take `COC(=O)C(C)NS(=O)(=O)/N=C1\NC(=O)NC1=C(Cl)Cl` (centres undefined): the growth in [1] is 104%; in test [2], 98.7%; in test [3] it was 81.7%; in test [4], 140%; in test [5], 98.2%; in test [6], 99%. Moreover, the growth in [7] is 95.9%; in [8], 100%; in test [9] it was 93.2%; in [10], 104%; in test [12], 98.8%; in test [13] it was 113%. In addition, the growth was 119% in test [14]; 104% in test [15]; 117% in [16]; 107% in test [17]; 105% in test [18]; 107% in test [19].
